# Source: PubChem BioAssay (NCATS)
# “And” between values parts separate entries of the source, which are not always exact repeats. Identical values can stand only once. Results filed as inconclusive are left out. The source made the active and inactive calls. Unless noted, the call rests on the fitted dose curve.
# Key:
# [1] = S16 Schwann cell PMP22 intronic element beta-lactamase assay (AID 624044); conditions: S16 rat Schwann cells, PMP22 element beta-lactamase FRET, 24 h; ratio activity, negative = inhibition: at 38.3 µM (top of the series) unless noted; further: potency means the concentration at half of the fitted maximal effect; nearly all actives have a fitted effect of over 15% in size
# How it was run: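 Rat S16 Schwann cells with beta-Lac driven by a PMP22 intronic element, compound-treated 24 h at 37 °C. LiveBLAzer FRET B/G read: 460 nm normalized to potassium clavulanate vs DMSO; 535 nm FRET as viability; concentration-effect curves classified.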
# [2] = Confirmatory qHTS to identify inhibitors of SARS-CoV-2 cell entry (AID 1645844); further: nearly all actives have a fitted effect of over 45% in size; further: potency means the concentration at half of the fitted maximal effect; on activity, negative = inhibition: on the % scale 0 is the no-effect control and ±100 the full control effect
# How it was run: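 Luminescence from a luciferase reporter, read 48 hr after pseudotyped-particle addition, gives entry signal, normalised to spike-bearing PP wells and bald PP lacking fusion protein wells. Cells are Expi293F stably expressing human ACE2, compound-pretreated 1 hr.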
# [3] = Primary qHTS to identify inhibitors of SARS-CoV-2 cell entry (AID 1645846); conditions: SARS-CoV-2 pseudovirus cell entry assay, luminescence; activity change, negative = inhibition: at 57.1 µM (top of the series) unless noted; further: nearly all actives have a fitted effect of over 45% in size; further: potency means the concentration at half of the fitted maximal effect
# How it was run: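 Luminescence readout (Bright-Glo luciferase) 48 h after pseudoparticle addition. HEK293-ACE2 cells, 1500/well; compound pre-incubation 1 h; Normalized to spike PP and bald PP.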
# [4] = VSVG counterscreen qHTS to identify inhibitors of SARS-CoV-2 cell entry (AID 1645847); further: nearly all actives have a fitted effect of over 65% in size; further: potency means the concentration at half of the fitted maximal effect; on activity change, negative = inhibition: on the % scale 0 is the no-effect control and ±100 the full control effect
# How it was run: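 HEK293-ACE2 cells (Expi293F stably expressing human ACE2) were pretreated with compound for 1 h at 37 °C, then infected with MLV-based VSV-G pseudotyped particles for 48 h. Luciferase luminescence was normalized to VSV-G PP and bald PP wells.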
# [5] = Cytotoxicity counterscreen for inhibitors of SARS-CoV-2 cell entry (AID 1645845); conditions: outcome: dose series up to 57.1 µM unless noted; further: nearly all actives have a fitted effect of over 50% in size
# How it was run: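 48 h compound treatment (after 1 h preincubation), HEK293-ACE2 cells, 37 C/5% CO2; ATP luminescence endpoint; normalized to cell wells and media blanks.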
# [6] = Primary qHTS for inhibitors of nuclear receptor binding SET domain protein 2 (NSD2) in an isogenic RCH-ACV NSD2 p.E1099K mutant (9B) (AID 1645876; active means well fitted curve in the direction sought with a large enough effect; an effect the other way counts as inactive or inconclusive; further: on the % scale 0 is the no-effect control and ±100 the full control effect; nearly all actives have a fitted effect of over 70% in size)
# [7] = Primary qHTS for inhibitors of nuclear receptor binding SET domain protein 2 (NSD2) in an RCH-ACV wild type WT cells (2C) (AID 1645877; active means well fitted curve in the direction sought with a large enough effect; an effect the other way counts as inactive or inconclusive; further: on the % scale 0 is the no-effect control and ±100 the full control effect; nearly all actives have a fitted effect of over 70% in size)
# [8] = qHTS drug screen for cell cycle checkpoint inhibitors in PARPi-resistant BRCA-mutant ovarian cancer cell lines. (AID 1963452); conditions: PEO1/OlaR viability, CellTiter-Glo luminescence, 96 h, stronger effect = lower value
# How it was run: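 PEO1, PEO4 and PEO1/OlaR ovarian cancer cells, 600 per well, exposed 96 h at 37C to a dilution series. Viability read by CellTiter-Glo luminescence, normalized to DMSO and empty wells; activity summarized as Z-AUC.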
compound,measurement,setting,value
C[C@@]12C(=O)OC(=O)[C@]1(C)[C@H]1CC[C@@H]2O1,Potency,[1],3370 nM (active)
same,Potency,[2],4820 nM (active)
same,Potency,[3],8910 nM (active)
same,Potency,[4],3040 nM (active)
NC(=O)/C(=C/n1cnc(-c2cc(C(F)(F)F)cc(C(F)(F)F)c2)n1)c1cncnc1,Potency,[2],607 nM (active)
same,Potency,[5],inactive
same,Potency,[3],1260 nM (active)
same,Potency,[4],108 nM (active)
N#Cc1cccnc1N1CCN(C(=O)c2cccc(Cc3n[nH]c(=O)c4ccccc34)c2)CC1,Potency,[2],68.1 nM (active)
same,"activity change, negative = inhibition",[3],-93.1%
c1cc(Nc2cc(C3CC3)[nH]n2)nc(Nc2ccc3nc[nH]c3c2)n1,Potency,[2],192 nM (active)
same,"activity change, negative = inhibition",[3],-94.9%
same,Potency,[4],242 nM (active)
COc1ccc(S(=O)(=O)N2CCc3cccc(-c4ccncc4)c32)cc1,Potency,[2],961 nM (active)
same,Potency,[4],1520 nM (active)
CCNC(=O)Nc1ccc(-c2nc3c(c(N4CCOC[C@@H]4C)n2)CCN(C2COC2)C3)cc1,Potency,[2],12100 nM (active)
same,Potency,[3],10000 nM (active)
C[C@H]1COCCN1c1cc(C2(S(=O)(=O)C3CC3)CC2)nc(-c2ccc(NC(=S)NCCO)cc2)n1,Potency,[2],764 nM (active)
same,Potency,[5],inactive
same,"activity change, negative = inhibition",[3],-79.3%
CS(=O)(=O)c1ccc(-c2cnc(NCc3ccco3)n3cnnc23)cc1,Potency,[2],27100 nM (active)
same,Potency,[5],inactive
same,"activity change, negative = inhibition",[3],-43.5%
Cc1cc(/C=c2/sc3nc4ccccc4n3c2=O)c(C)n1-c1ccccc1,Potency,[2],34.1 nM (active)
same,"activity change, negative = inhibition",[3],-93.9%
same,Potency,[4],68.1 nM (active)
O=c1c(-n2ccnn2)c[nH]n1-c1cc(N2CCOCC2)ncn1,Potency,[2],4820 nM (active)
same,Potency,[3],7080 nM (active)
same,Potency,[4],21500 nM (active)
CCc1nc(C(N)=O)c(Nc2ccc(N3CCC(N4CCN(C)CC4)CC3)c(OC)c2)nc1NC1CCOCC1,Potency,[2],3410 nM (active)
same,Potency,[5],inactive
same,Potency,[3],10000 nM (active)
O=C(Nc1cc(Oc2cc(F)c(NC(=O)C3(C(=O)Nc4ccc(F)cc4)CC3)cc2F)ccn1)C1CC1,Potency,[2],21500 nM (active)
same,Potency,[5],inactive
same,"activity change, negative = inhibition",[3],-38.1%
same,Potency,[4],15200 nM (active)
CC(C)n1c(=O)cc(N[C@@H](C)c2ccccc2)[nH]c1=O,Potency,[2],inactive
same,Potency,[5],inactive
same,"activity change, negative = inhibition",[3],-96.7%
same,Potency,[4],inactive
O=C(Nc1cccnc1)c1cc(-c2ccnc(F)c2)ccc1OCc1ccccc1,Potency,[2],inactive
same,Potency,[5],inactive
same,"activity change, negative = inhibition",[3],-5.26%
same,Potency,[4],inactive
Cc1c[nH]c2ncnc(N3CCC(CN)(C(=O)Nc4cccc(OC(=O)N(C)C)c4)CC3)c12,Potency,[2],inactive
same,Potency,[5],inactive
same,"activity change, negative = inhibition",[3],-8.16% and -70.1%
C=CC(=O)N1CCC(Oc2cc3c(Nc4ccc(Cl)c(Cl)c4F)ncnc3cc2OC)CC1,Potency,[2],1360 nM (active)
same,Potency,[5],inactive
same,Potency,[4],961 nM (active)
CN1CCC(c2c(O)cc(O)c3c(=O)cc(-c4ccccc4Cl)oc23)C1CO (configuration not stated),Potency,[2],3040 nM (active)
same,Potency,[5],inactive
same,Potency,[3],2820 nM (active)
same,Potency,[4],2410 nM (active)
COc1cc(OC)c(/C=C/S(=O)(=O)Cc2ccc(OC)c(OP(=O)(O)O)c2)c(OC)c1,Potency,[2],17.5 nM (active)
same,Potency,[5],inactive
same,"activity change, negative = inhibition",[3],-77.7%
same,Potency,[4],39.3 nM (active)
C[C@H]1[C@H](O)[C@@H](C)/C=C/C=C/CC/C=C/C=C/C=C/C=C/[C@H](O[C@@H]2O[C@H](C)[C@@H](O)[C@H](N)[C@@H]2O)C[C@@H]2O[C@](O)(C[C@@H](O)[C@H](O)CC[C@@H](O)C[C@@H](O)C[C@@H](O)CC(=O)O[C@H]1C)C[C@H](O)[C@H]2C(=O)O,Potency,[2],9610 nM (active)
same,Potency,[5],inactive
same,Potency,[6],inactive
same,Potency,[7],inactive
same,Z-AUC,[8],1.03 (inactive)
same,Z-AUC,[8]; measured here: PEO1 parental Z-AUC,0.678
same,Z-AUC,[8]; measured here: PEO4 Z-AUC,1.2
CCCCNc1ncc(-c2ccc(CN3CCOCC3)cn2)c(NC2CCC(O)CC2)n1 (configuration not stated),Potency,[2],1050 nM (active)
same,Potency,[5],inactive
CO[C@@H]1[C@@H](O)[C@H](O)[C@@H](n2c3c(Cl)cccc3c3c4c(c5c6cccc(Cl)c6[nH]c5c32)C(=O)NC4=O)O[C@H]1CO,Potency,[2],961 nM (active)
same,Potency,[3],1000 nM (active)
NC(=O)c1ccccc1Nc1ccnc(Nc2cccc(O)c2)n1,Potency,[2],9610 nM (active)
same,Potency,[3],8910 nM (active)
CNCCCOc1cc(F)c(-c2c(Cl)nc3ncnn3c2N[C@@H](C)C(F)(F)F)c(F)c1,Potency,[2],1210 nM (active)
same,"activity change, negative = inhibition",[3],-85.4%
same,Potency,[4],121 nM (active)
COc1ccc2[nH]c3c(c2c1)CCN[C@]31CS[C@@H]2c3c(OC(C)=O)c(C)c4c(c3[C@H](COC1=O)N1[C@@H]2[C@H]2c3c(cc(C)c(OC)c3O)C[C@@H]([C@@H]1O)N2C)OCO4,Potency,[2],4.4 nM (active)
same,Potency,[3],631 nM (active)
same,Potency,[4],3.5 nM (active)
CN[C@H]1CN(c2ccc3c(=O)c(C(=O)O)cn(-c4nccs4)c3n2)C[C@@H]1OC,Potency,[2],555 nM (active)
same,Potency,[4],622 nM (active)
CCN(CCCOc1ccc2c(Nc3cc(CC(=O)Nc4cccc(F)c4)[nH]n3)ncnc2c1)CCOP(=O)(O)O,Potency,[2],34.1 nM (active)
same,Potency,[5],inactive
same,"activity change, negative = inhibition",[3],-62.3%
CN(C)CCN1C(=O)c2cccc3cc(NC(N)=O)cc(c23)C1=O,Potency,[2],9610 nM (active)
same,Potency,[3],7080 nM (active)
same,Potency,[4],12100 nM (active)
Nc1nc(-c2nn(Cc3ccccc3F)c3ncccc23)ncc1C1CC1,Potency,[2],5410 nM (active)
same,Potency,[4],12100 nM (active)
CN1C(=O)[C@@H](NC(=O)c2cc(Cc3ccccc3)on2)COc2ccccc21,Potency,[2],inactive
same,Potency,[4],inactive
CCc1cnn2c(NCc3ccc[n+]([O-])c3)cc(N3CCCC[C@H]3CCO)nc12,Potency,[2],54.1 nM (active)
same,Potency,[5],inactive
C=CC(=O)Nc1cccc(Nc2nc(Nc3ccc(OCCOC)cc3)ncc2F)c1,Potency,[2],6810 nM (active)
same,Potency,[5],inactive
same,Potency,[4],4820 nM (active)
COc1cccc2c1C(=O)c1c(O)c3c(c(O)c1C2=O)C[C@@](O)(/C(CO)=N/NC(=O)CCCCCN1C(=O)C=CC1=O)C[C@@H]3O[C@H]1C[C@H](N)[C@H](O)[C@H](C)O1,Potency,[2],429 nM (active)
same,Potency,[3],1000 nM (active)
same,Potency,[4],341 nM (active)
CC(=O)N1CCN(CCOc2ccc(C3CCN(C4=Nn5c(nnc5C(F)(F)F)CC4)CC3)cc2)CC1,Potency,[2],19200 nM (active)
same,Potency,[5],inactive
same,"activity change, negative = inhibition",[3],-91.8%
same,Potency,[4],19200 nM (active)
O=c1c(-c2ccc(O)cc2)coc2c([C@@H]3O[C@H](CO)[C@@H](O)[C@H](O)[C@H]3O)c(O)ccc12,Potency,[2],inactive
same,Potency,[5],inactive
Cc1[nH]c2ccc(F)cc2c1-c1nc2c3cccnc3c3ncccc3c2[nH]1,Potency,[2],555 nM (active)
same,Potency,[5],inactive
same,"activity change, negative = inhibition",[3],-96.1% [at 114 µM]
same,Potency,[4],1750 nM (active)
